# Screening data as filed in PubChem BioAssay.
# C diff HTS = C. difficile growth inhibitors, primary screen, HTS | Clostridium difficile clinical isolate growth, OD600, 24 h; stronger effect = lower value | growth activity, negative = inhibition, % at 16 µg/mL (by protocol) | 0.25% of 86,000 active | AID 1259249, 2017;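 active = mean growth activity at or below -80% and every replicate also at or below -80%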
# Pf Dd2 inh = P. falciparum Dd2 growth inhibitors, primary screen, SYBR Green fluorescence, single dose replicates; 72 h; stronger effect = lower value; activity change, % at 10 µM; 2.3% of 94,000 active; AID 1159554, 2015; in the data active = activity change below about -80%
# T cruzi growth-1 = T. cruzi intracellular proliferation inhibitors, primary screen, cell-based, beta-gal Tulahuen parasites, NIH3T3 host, luminescence. T. cruzi beta-gal in NIH3T3, GalScreen luminescence, 90 h. inhibition, % at 8.34 µM. 5.9% of 77,000 active. AID 624255, 2012;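 active = mean inhibition above about 93%, with at least 55% of replicates each passing it, limit read from the data, passing the limit was not always enough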
# T cruzi growth-2 = T. cruzi intracellular proliferation inhibitors, confirmation, cell-based, NIH3T3 host, beta-gal parasite, luminescence, cherry-pick. shares compounds with T cruzi growth-1. 72% of 5,600 active. inhibition, % at 8.35 µM. AID 651739, 2012. T. cruzi beta-gal in NIH3T3, GalScreen luminescence, 90 h;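 active = mean replicate inhibition above about 95% and at least 55% of replicates individually reaching it, limit read from the data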
# T cruzi growth-3 = inhibitors of intracellular T. cruzi replication, confirmation, NIH3T3 host cells, beta-gal parasites, cherry-pick, set 2; shares compounds with T cruzi growth-1; T. cruzi beta-gal in NIH3T3, GalScreen luminescence, 90 h; inhibition, % at 2.09 µM; 21% of 5,600 active;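 active = mean inhibition above about 95%, with at least 55% of replicates also reaching it, limit read from the data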
# 3T3 cytotox = cytotoxicity in mouse NIH/3T3 fibroblasts, confirmation, cytotoxicity control for T. cruzi proliferation inhibitor project, cell-based, cherry-pick, single point | cytotoxicity (signal decrease), % at 8.35 µM | 14% of 5,600 active | NIH/3T3 viability, CellTiter-Glo ATP luminescence, 90 h | shares compounds with T cruzi growth-1;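 active = mean signal decrease across replicates above about 35% based on untreated-well scatter, with enough replicates individually passing, limit read from the data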
# 3T3 cytotox 2 = NIH/3T3 fibroblast cytotoxicity, confirmation, cytotoxicity control, cell-based, cherry-pick, single point, set 2; shares compounds with T cruzi growth-1; NIH/3T3 viability, CellTiter-Glo ATP luminescence, 90 h; inhibition, % at 24.9 µM; 56% of 5,600 active; AID 651744, 2012;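 active = mean loss of cell viability signal at or above a set limit, and enough replicates individually reaching it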
# Numbers stand for hits; . = inactive; ? = inconclusive; / = no result given. Hits are enriched below; roughly 6.7% of the tested compounds scored in any of these assays.
SMILES,C diff HTS,Pf Dd2 inh,T cruzi growth-1,others
C[C@@H]1CCCCO[C@@H](CN(C)CC2CC2)[C@H](C)CN([C@H](C)CO)C(=O)c2cc(NC(=O)Nc3ccc(F)cc3)ccc2O1,.,.,.,
COc1ccc(S(=O)(=O)N2CCCCN3[C@H](CO)[C@@H](c4ccc(C#CC5CC5)cc4)[C@H]3C2)cc1,.,.,?,T cruzi growth-2=106.8;T cruzi growth-3=105.6;3T3 cytotox=.;3T3 cytotox 2=105.7
COc1ccc2c3c([nH]c2c1)[C@H](CO)N(C(=O)Cc1ccccc1)CC31CCN(C)CC1,.,.,/,
C[C@@H]1CN([C@H](C)CO)C(=O)Cc2cc(NS(C)(=O)=O)ccc2O[C@H]1CN(C)CC1CCCCC1,.,.,.,
C[C@H](CO)N1C[C@H](C)[C@H](CN(C)Cc2ccccc2)Oc2cc(Br)ccc2S1(=O)=O,.,.,.,
CCN1[C@H](C(=O)NCCCN(C)C)[C@@H](CO)[C@@H]2Cn3c(ccc(-c4cccc(F)c4)c3=O)[C@@H]21,.,.,/,
Cc1ccc(S(=O)(=O)N(C)C[C@H]2OCCCC[C@H](C)Oc3ccc(NS(=O)(=O)c4ccccc4)cc3C(=O)N([C@@H](C)CO)C[C@@H]2C)cc1,.,.,122,T cruzi growth-2=105;T cruzi growth-3=.;3T3 cytotox=.;3T3 cytotox 2=.
C[C@H](CO)N1C[C@H](C)[C@H](CN(C)Cc2ccc(C(=O)O)cc2)OCc2cnnn2CCCC1=O,.,.,/,
O=S(=O)(c1ccc(F)cc1)N1CCCCN2[C@H](CO)[C@H](c3ccc(C#CC4CC4)cc3)[C@@H]2C1,.,.,.,
COc1ccc(C#Cc2ccc3c(c2)O[C@@H](CN(C)C)[C@@H](C)CN([C@H](C)CO)S3(=O)=O)cc1,.,.,.,
C[C@H](CO)N1C[C@H](C)[C@H](CN(C)S(=O)(=O)c2ccc(C#N)cc2)Oc2ncc(-c3cccc(C(F)(F)F)c3)cc2C1=O,.,.,.,
O=C(C[C@H]1CC[C@@H]2[C@H](COC[C@H](O)CN2S(=O)(=O)c2ccccc2)O1)Nc1ccc(-c2ccccc2)cc1,/,.,.,
C[C@@H]1CCCCO[C@H](CN(C)C(=O)c2ccccc2)[C@@H](C)CN([C@H](C)CO)C(=O)c2cc(NC(=O)Nc3ccccc3)ccc2O1,.,.,.,
CCc1cnc(N2[C@@H](C#N)[C@H](c3ccc(C#CCC4CCCC4)cc3)[C@@H]2CO)s1,.,.,105,T cruzi growth-2=108;T cruzi growth-3=?;3T3 cytotox=.;3T3 cytotox 2=.
C[C@H](CO)N1C[C@H](C)[C@@H](CN(C)Cc2ccc(Cl)c(Cl)c2)Oc2ccc(NC(=O)CCN3CCOCC3)cc2CC1=O,.,.,.,
C[C@H]1CN([C@@H](C)CO)C(=O)c2cc(-c3ccccc3)cnc2O[C@@H]1CN(C)C(=O)c1cccc(F)c1,.,.,.,
O=S(=O)(c1ccccc1)N1CCCCN2[C@H](CO)[C@H](c3ccc(C#Cc4cccnc4)cc3)[C@H]2C1,.,.,109.0,T cruzi growth-2=114.4;T cruzi growth-3=.;3T3 cytotox=.;3T3 cytotox 2=62.9
CCCNC(=O)Nc1ccc2c(c1)OC[C@@H](C)N(Cc1ccncc1)C[C@H](C)[C@@H](OC)CN(C)C2=O,/,.,.,
COc1ccc(CN(C)C[C@@H]2OCCCC[C@@H](C)Oc3ccc(NC(=O)C4CCCCC4)cc3C(=O)N([C@@H](C)CO)C[C@H]2C)cc1,/,.,.,
COc1ccc(NC(=O)Nc2ccc3c(c2)C(=O)N([C@@H](C)CO)C[C@H](C)[C@@H](CN(C)Cc2ccc(Cl)c(Cl)c2)OCCCC[C@@H](C)O3)cc1,.,-87,126,T cruzi growth-2=102;T cruzi growth-3=114;3T3 cytotox=.;3T3 cytotox 2=.
O=C(N[C@@H]1C=C[C@@H](CC(=O)N2CCc3ccccc3C2)O[C@@H]1CO)C1CCC1,.,.,/,
